A short description of assay [1]: qHTS assay to identify small molecule antagonists of the peroxisome proliferator-activated receptor delta (PPARd) signaling pathway - cell viability counter screen (AID 743213). Also: nearly all actives have a fitted effect of over 50% in size. Also: potency is read from the fitted curve at half-maximal effect. Summed up:
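CellTiter-Glo was added to PPARd-bla HEK293H wells following 17 h compound treatment in the presence of 300 nM L165041. Luminescence was recorded after 30 min at room temperature.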
On the technique in general: qHTS replaces the single test concentration by a dilution series.

Assay [2] has as its target Bile acid receptor (Homo sapiens) (UniProt Q96RI1). Briefly: qHTS assay to identify small molecule antagonists of the farnesoid-X-receptor (FXR) signaling pathway (AID 743217; active = well fitted inhibition curve with a large enough effect in the signal ratio in the repeat runs, not every such curve was filed as active; the % refers to the signal ratio; also: potency is read from the fitted curve at half-maximal effect). Summed up: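 Beta-lactamase reporter under UAS control in HEK 293T cells; compound exposure 16 h at 37 °C in the presence of chenodeoxycholic acid (50 uM final); signal from B/G FRET substrate after 2 h at room temperature.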

The nature of assay [3]: qHTS assay to identify small molecule agonists of the farnesoid-X-receptor (FXR) signaling pathway - cell viability counter screen (AID 743218). Also: nearly all actives have a fitted effect of over 45% in size. Also: potency is read from the fitted curve at half-maximal effect. A digest of the protocol:
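In GeneBLAzer FXR-UAS-bla HEK 293T cells, compounds act for 16 h at 37 C. Cell viability is then scored in the reporter wells by CellTiter-Glo, 30 min at RT, luminescence.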

Assay [4] can be described thus: qHTS assay to identify small molecule antagonists of the farnesoid-X-receptor (FXR) signaling pathway - cell viability counter screen (AID 743221; active = well fitted cell-killing curve with a large enough effect in the repeat runs, not every such curve was filed as active; also: nearly all actives have a fitted effect of over 50% in size; also: potency is read from the fitted curve at half-maximal effect). Summed up:
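Cytotoxicity counter screen run in the FXR-bla reporter wells: HEK 293T cells exposed to compound with 50 uM (final) chenodeoxycholic acid for 16 h, 37 C, then viability measured by CellTiter-Glo luminescence after 30 min, room temperature.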

A short description of assay [5]: qHTS assay to identify small molecule agonists of the vitamin D receptor (VDR) signaling pathway - cell viability counter screen (AID 743224). Also: nearly all actives have a fitted effect of over 50% in size. Also: potency is read from the fitted curve at half-maximal effect. A digest of the protocol: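 VDR-bla cell line, quantitative HTS format; 16 h compound incubation (37C, 5% CO2); ATP-based CellTiter-Glo luminescence measured in the reporter assay wells.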
The target of assay [6] is Bile acid receptor (Homo sapiens) (UniProt Q96RI1). Description: qHTS assay to identify small molecule agonists of the farnesoid-X-receptor (FXR) signaling pathway (AID 743220; active = well fitted activation curve with a large enough effect in the signal ratio in the repeat runs, not every such curve was filed as active; the % refers to the signal ratio). A digest of the protocol: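 Beta-lactamase reporter under UAS control in GeneBLAzer FXR HEK 293T cells (5000/well) measured with LiveBLAzer FRET substrate after 2 h at room temperature. Compound exposure lasted 16 h at 37C.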

The target in assay [7] is Vitamin D3 receptor (Homo sapiens) (UniProt P11473). Description: qHTS assay to identify small molecule agonists of the vitamin D receptor (VDR) signaling pathway (AID 743222; calls by dose curve). Summed up:
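Agonist activity measured in VDR-bla reporter cells. Exposure 16 h, 37C, 5% CO2; detection by B/G FRET substrate, 2 h RT.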

Assay [8] shares this target. Briefly: qHTS assay to identify small molecule antagonists of the vitamin D receptor (VDR) signaling pathway (AID 743223; active = well fitted inhibition curve with a large enough effect in the signal ratio in the repeat runs, not every such curve was filed as active; the % refers to the signal ratio). Summed up:
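Antagonist mode: compound added to VDR-bla cells alongside agonist 1alpha,25-dihydroxyvitamin D3 (3 nM final), incubation 16 h at 37C. Read-out is LiveBLAzer FRET fluorescence, 2 h at room temperature.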

Assay [9] concerns the target Peroxisome proliferator-activated receptor delta (Homo sapiens) (UniProt Q03181). Briefly: qHTS assay to identify small molecule agonists of the peroxisome proliferator-activated receptor delta (PPARd) signaling pathway (AID 743212; calls by dose curve; also: potency is read from the fitted curve at half-maximal effect). Summed up: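 HEK293H UAS-bla reporter cells, human PPARd system; compounds delivered in DMSO after 5 h plating, then at 37 C. Beta-lactamase FRET read, 2 h RT substrate step.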

Assay [10] shares this target. Description: qHTS assay to identify small molecule antagonists of the peroxisome proliferator-activated receptor delta (PPARd) signaling pathway (AID 743215; active = well fitted inhibition curve with a large enough effect in the signal ratio in the repeat runs, not every such curve was filed as active; the % refers to the signal ratio;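 also: cells stimulated with agonist L165041 at 300 nM final during compound exposure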; also: potency is read from the fitted curve at half-maximal effect). A digest of the protocol: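 Antagonist-mode beta-lactamase reporter screen: HEK293H cells with UAS-bla under PPARd control, stimulated by 300 nM L165041 (final) alongside test compound for 17 h at 37 C, then FRET fluorescence after 2 h substrate incubation.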

Several values for one entry are separate records, joined by “and”; a condition that tells them apart may be missing. Equal entries are not always repeated. Inconclusive results are not listed. A structure can be active in one record and inactive in another. Activity calls are given as the source filed them. Unless noted, calls follow the shape of the dose curve; as a rule, active = well fitted curve in the direction sought with a large enough effect in the repeat runs; inconclusive = weak or mixed curves; inactive = no such curve, though single readings can be large; an effect the other way counts as inactive or inconclusive.

Chain of Bile acid receptor (Homo sapiens) (Q96RI1 whole entry, looked up): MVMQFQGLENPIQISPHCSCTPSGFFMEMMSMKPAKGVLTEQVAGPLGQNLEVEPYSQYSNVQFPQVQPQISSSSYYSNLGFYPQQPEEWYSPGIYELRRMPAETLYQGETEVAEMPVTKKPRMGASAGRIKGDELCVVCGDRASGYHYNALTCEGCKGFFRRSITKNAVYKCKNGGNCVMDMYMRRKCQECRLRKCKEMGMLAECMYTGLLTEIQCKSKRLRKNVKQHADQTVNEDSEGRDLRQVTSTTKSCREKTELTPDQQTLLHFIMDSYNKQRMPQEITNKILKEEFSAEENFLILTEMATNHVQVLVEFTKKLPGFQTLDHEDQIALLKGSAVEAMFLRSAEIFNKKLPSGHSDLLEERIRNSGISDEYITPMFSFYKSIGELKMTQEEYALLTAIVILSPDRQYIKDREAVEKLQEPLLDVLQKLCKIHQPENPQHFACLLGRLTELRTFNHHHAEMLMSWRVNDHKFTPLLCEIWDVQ
Chain of Peroxisome proliferator-activated receptor delta (Homo sapiens) (Q03181 whole entry, looked up): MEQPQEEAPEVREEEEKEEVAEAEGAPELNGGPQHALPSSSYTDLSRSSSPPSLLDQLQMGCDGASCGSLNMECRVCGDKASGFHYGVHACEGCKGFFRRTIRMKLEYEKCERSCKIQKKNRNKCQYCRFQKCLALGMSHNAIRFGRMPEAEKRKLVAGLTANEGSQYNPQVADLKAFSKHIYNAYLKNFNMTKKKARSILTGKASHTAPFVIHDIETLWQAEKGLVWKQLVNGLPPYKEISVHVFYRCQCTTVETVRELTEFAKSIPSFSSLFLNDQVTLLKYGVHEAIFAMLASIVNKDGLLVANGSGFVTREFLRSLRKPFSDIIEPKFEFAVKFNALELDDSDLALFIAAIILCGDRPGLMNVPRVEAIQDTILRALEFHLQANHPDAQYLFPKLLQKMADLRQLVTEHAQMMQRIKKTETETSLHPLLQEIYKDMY
Chain of Vitamin D3 receptor (Homo sapiens) (P11473 whole entry, looked up): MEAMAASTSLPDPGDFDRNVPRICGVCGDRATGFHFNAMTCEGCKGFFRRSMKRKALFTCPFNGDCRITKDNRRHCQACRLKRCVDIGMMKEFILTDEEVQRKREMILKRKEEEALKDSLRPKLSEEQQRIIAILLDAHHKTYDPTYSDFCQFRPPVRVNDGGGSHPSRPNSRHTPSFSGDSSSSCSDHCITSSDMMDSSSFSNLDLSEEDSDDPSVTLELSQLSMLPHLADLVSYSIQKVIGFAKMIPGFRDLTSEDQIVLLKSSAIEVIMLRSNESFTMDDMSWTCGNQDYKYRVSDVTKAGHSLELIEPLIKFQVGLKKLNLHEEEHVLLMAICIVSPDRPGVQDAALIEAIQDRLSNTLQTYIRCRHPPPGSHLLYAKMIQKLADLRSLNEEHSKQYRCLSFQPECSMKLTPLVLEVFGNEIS

Regarding `CCOC(=S)S`, the Potency was 29.3 µM (active) in assay [1]; 24.5 µM (active) and 20.7 µM (active) in assay [5]. Moreover, the Potency entry in assay [2], in assay [3] and in [4] was “inactive” each time.

Consider `CCC(C)c1ccc(O)cc1` (stereo not given), for which the Potency entry in assay [1], in assay [2], in assay [3], in assay [4] and in assay [5] was “inactive” each time. The outcome in assay [6] was inactive.

For the molecule `N#CCCCl`, the Potency result in assay [1], in [3], in assay [4] and in assay [5] was “inactive” in each case. Besides, the molecule was classed as inactive in assay [7] and in assay [8].

As to `CCCCNC(=O)n1c(NC(=O)OC)nc2ccccc21`, the Potency result in [1], in [3], in assay [4] and in assay [5] was “inactive” throughout. Also, the molecule was called inactive in [7].

`Cc1cccc(N)c1N`: the Potency entry in assay [2], in assay [3], in assay [4] and in assay [5] was “inactive” throughout. The molecule was classed as inactive in [7].

For `C=CCc1ccc(OC)cc1`, the Potency result in assay [9], in assay [1], in assay [3], in assay [4] and in [5] was “inactive” in each case.

Consider `Oc1c(Cl)c(Cl)c(Cl)c(Cl)c1Cl`, for which the Potency result in assay [4] is “inactive”. Also, the result in assay [7] and in assay [8] was inactive.

In the case of `CN(C)c1ccc(C(=O)c2ccc(N(C)C)cc2)cc1`, the Potency result in assay [1], in assay [3], in [4] and in [5] was “inactive” each time. The result in [7] was inactive.

On to `C=C(C)[C@H]1Cc2c(ccc3c2O[C@@H]2COc4cc(OC)c(OC)cc4[C@@H]2C3=O)O1`, for which the Potency entry in [9], in [3] and in [4] was “inactive” each time. In addition, the Potency was 4.9 µM (active) and inactive in assay [10]; 0.75 µM (active) in assay [2].

Take `Cc1cc(C)cc(C)c1`: the Potency result in [1], in assay [3], in [4] and in assay [5] was “inactive” each time. In addition, the call in assay [7] and in assay [8] was inactive.

Consider `CCC(C)(C)c1ccc(O)cc1`, for which the Potency result in assay [1], in [2], in assay [3], in [4] and in [5] was “inactive” in each case. Also, the call in [7] and in assay [8] was inactive.

With `CCC(C)c1cc([N+](=O)[O-])cc([N+](=O)[O-])c1O` (stereo not given), the Potency entry in assay [1], in assay [10], in [2], in assay [3], in assay [4] and in assay [5] was “inactive” throughout. For the same molecule, the molecule was called inactive in [7] and in [8].

In the case of `c1ccc(-c2cccc(-c3ccccc3)c2)cc1`, the Potency result in assay [1], in [2], in assay [3], in assay [4] and in assay [5] was “inactive” in each case.

For `CC1(C)C(C=C(Cl)Cl)C1C(=O)OC(C#N)c1cccc(Oc2ccccc2)c1` (stereo not given), the Potency result in assay [1], in [3], in assay [4] and in assay [5] was “inactive” throughout. For the same molecule, the result in assay [7] and in [8] was inactive.

Regarding `C[C@]12CCC(=O)C(O)=C1CC[C@@H]1[C@@H]2CC[C@]2(C)C(=O)CC[C@@H]12`, the Potency result in assay [1], in assay [3], in assay [4] and in assay [5] was “inactive” in each case. The molecule was called inactive in assay [7] and in assay [8].

For the molecule `c1ccc(N=Nc2ccccc2)cc1`, the Potency entry in assay [1], in assay [3], in [4] and in [5] was “inactive” in each case. The outcome in assay [7] and in [8] was inactive.

For the molecule `CC(C)Oc1cc(-n2nc(C(C)(C)C)oc2=O)c(Cl)cc1Cl`, the Potency entry is “inactive and 27.5 µM (active)” in assay [1]; “inactive and 38.9 µM (active)” in assay [3]; “inactive and 49 µM (active)” in assay [4]; 12.3 µM (active) in [5]. Besides, in assay [10], the Potency result is “inactive”. In addition, the call in [6], in assay [7] and in assay [8] was inactive.

`O=C(O)C(F)(F)C(F)(F)C(F)(F)C(F)(F)C(F)(F)C(F)(F)C(F)(F)F`: in assay [9], the Potency was 19.4 µM (active). In addition, the Potency entry in assay [1], in assay [3], in [4] and in assay [5] was “inactive” each time. Besides, the result in [7] and in [8] was inactive.

In the case of `CCC(C)(c1ccc(O)cc1)c1ccc(O)cc1`, the Potency result in [1], in assay [2], in assay [3], in [4] and in [5] was “inactive” throughout.

In the case of `CCOCN(C(=O)CCl)c1c(C)cccc1CC`, the Potency result in [1], in [4] and in [5] was “inactive” each time. The outcome in assay [7] and in assay [8] was inactive.

With `S=C1NCCN1`, the Potency result in [1], in assay [3], in assay [4] and in assay [5] was “inactive” each time. Also, the molecule was classed as inactive in [7] and in assay [8].

On to `O=c1oc2ccccc2c(O)c1C(CC(O)c1ccc(-c2ccc(Br)cc2)cc1)c1ccccc1` (stereo not given), for which the Potency result in assay [1], in assay [2], in assay [3], in [4] and in assay [5] was “inactive” throughout.

Regarding `Nc1ccc(Cl)cc1N`, the Potency entry in assay [1], in assay [3] and in assay [4] was “inactive” throughout. For the same molecule, the Potency result in assay [5] was “inactive and 43.6 µM (active)”.

For `CNC(=O)Oc1cccc2c1OC(C)(C)O2`, the Potency entry in [1], in assay [10], in assay [2], in assay [3], in assay [4] and in assay [5] was “inactive” each time. In assay [7], the call was inactive.

As for `C=CCc1ccc2c(c1)OCO2`, the Potency entry in assay [1], in [3], in assay [4] and in [5] was “inactive” throughout. Moreover, the molecule was called inactive in assay [7] and in assay [8].

As to `O=[N+]([O-])c1ccc(O)c([N+](=O)[O-])c1`, in assay [5], the Potency result is “inactive”.

In the case of `CCOP(=S)(OCC)O/N=C(\C#N)c1ccccc1`, the Potency entry in assay [9], in assay [10], in assay [2], in [3], in assay [4] and in [5] was “inactive” throughout. In addition, the molecule was called inactive in [7] and in [8].

Take `Cc1ccc(N)c(N)c1`: the Potency entry in [1], in assay [3], in assay [4] and in assay [5] was “inactive” throughout. Also, the molecule was classed as inactive in assay [7] and in assay [8].

`C[C@]12CCC(=O)C[C@@H]1CC[C@@H]1[C@@H]2CC[C@]2(C)[C@@H](O)CC[C@@H]12`: the Potency entry in assay [3] and in [5] was “inactive” in each case.

As to `Nc1ccc(-c2ccc(N)c(N)c2)cc1N`, the Potency result in assay [9], in assay [2], in assay [3], in assay [4] and in assay [5] was “inactive” each time. In [7], the outcome was inactive.

For `CCN(CC)C(=O)SCc1ccc(Cl)cc1`, the Potency entry in assay [1], in [2], in [4] and in assay [5] was “inactive” in each case. The molecule was classed as inactive in [7] and in assay [8].

On to `CCCCC(CC)COC(=O)Cl` (stereo not given), for which the Potency entry in [1], in assay [2], in [3], in [4] and in [5] was “inactive” in each case. For the same molecule, the molecule was called inactive in assay [7] and in assay [8].

Regarding `Oc1cc(Cl)c(Cl)cc1Cl`, the Potency result in assay [1], in assay [3], in assay [4] and in assay [5] was “inactive” in each case.

For `N#Cc1cc(Br)c(O)c(Br)c1`, the Potency entry in [9], in [10], in [2], in [4] and in assay [5] was “inactive” each time. Besides, the molecule was called inactive in assay [6].

Turning to `Nc1ccncc1`, the Potency result in assay [9], in assay [10], in [3], in assay [4] and in [5] was “inactive” in each case. Besides, the call in assay [7] and in assay [8] was inactive.

Consider `c1cc(OCC2CO2)ccc1Cc1ccc(OCC2CO2)cc1` (stereo not given), for which the Potency entry in assay [1], in assay [2], in assay [3], in assay [4] and in assay [5] was “inactive” throughout.

In the case of `CCCCN(CCCC)N=O`, the Potency entry in assay [1], in [2], in assay [3], in assay [4] and in assay [5] was “inactive” each time.

These data come from PubChem BioAssay (Tox21).
